Screening results as filed in PubChem BioAssay.
hcDAF-12 act: activates DAF-12 receptor from parasite H. contortus | HEK293 hcDAF-12 lit1-tk-luc reporter, luminescence; 0% DMSO, 100% Δ7-dafachronic acid | activation, % at 6.8 µM | AID 652067 | actives 1.4% (n = 370,000);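 active = activation above the mean of all tested compounds plus 3 SD, cut at about 5.5% in these data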;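 also: 100% = response to 3 µM Δ7-dafachronic acid high control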
AHR act: activators of human aryl hydrocarbon receptor. P35869. AHR-responsive luciferase reporter cells, luminescence. activation, % at 5 µM. actives 2.5% (n = 320,000); in the data active = activation above about 47%;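 also: 0% = vehicle wells and 100% = reference agonist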
Target sequence (P35869 whole entry, looked up): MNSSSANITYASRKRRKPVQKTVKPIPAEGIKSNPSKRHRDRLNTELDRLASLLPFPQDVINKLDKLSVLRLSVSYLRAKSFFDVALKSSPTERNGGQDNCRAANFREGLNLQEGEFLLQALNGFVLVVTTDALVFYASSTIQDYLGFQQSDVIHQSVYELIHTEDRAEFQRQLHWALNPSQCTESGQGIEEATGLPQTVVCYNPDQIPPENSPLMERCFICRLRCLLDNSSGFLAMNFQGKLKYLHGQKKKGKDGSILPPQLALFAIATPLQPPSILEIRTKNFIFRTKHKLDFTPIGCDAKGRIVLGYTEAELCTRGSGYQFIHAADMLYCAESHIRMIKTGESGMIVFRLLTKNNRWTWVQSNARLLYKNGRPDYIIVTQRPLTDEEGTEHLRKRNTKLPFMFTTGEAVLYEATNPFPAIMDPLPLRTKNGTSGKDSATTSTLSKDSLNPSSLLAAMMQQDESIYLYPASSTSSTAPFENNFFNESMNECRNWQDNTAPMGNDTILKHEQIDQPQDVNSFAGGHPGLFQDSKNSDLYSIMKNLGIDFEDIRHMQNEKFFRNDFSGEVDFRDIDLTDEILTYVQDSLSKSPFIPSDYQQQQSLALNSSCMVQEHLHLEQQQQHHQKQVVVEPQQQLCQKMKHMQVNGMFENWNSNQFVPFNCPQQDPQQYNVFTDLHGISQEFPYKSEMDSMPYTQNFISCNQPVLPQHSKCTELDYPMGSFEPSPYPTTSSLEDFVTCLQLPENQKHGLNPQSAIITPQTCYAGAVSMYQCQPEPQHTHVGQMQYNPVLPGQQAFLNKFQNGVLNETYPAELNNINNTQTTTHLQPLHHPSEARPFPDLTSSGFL
hgDAF-12 ag: hgDAF-12 agonism, primary luciferase screen. activation, % at 6.8 µM. HEK293 GAL4-hgDAF12 UAS-luciferase reporter, agonist luminescence; normalized to butyrate control. AID 687014. actives 1.8% (n = 370,000);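 active = activation above a cutoff set at the mean of all screened compounds plus 3 SD, cut at about 10% in these data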;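 also: 0% = DMSO wells and 100% = sodium butyrate wells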
DAX1 inh-1: blocks DAX1 repression of SF-1 activated StAR promoter | HEK293T StAR-luciferase reporter, SF-1/DAX-1 repression relief | inhibition, % at 6.8 µM | actives 1.1% (n = 370,000);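 active = inhibition above the mean over all tested compounds plus 3 SD, cut at about 3.6% in these data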;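 also: 0% = DAX-1 cells with DMSO and 100% = cells lacking DAX-1 with DMSO; higher inhibition means more luminescence from relief of DAX-1 repression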
DAX1 inh-2: inhibits human nuclear receptor DAX1 | inhibition, % at 6.75 µM | AID 504766 | actives 0.99% (n = 340,000) | P51843 | HEK293 Gal4-DAX1 luciferase reporter, luminescence;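 active = inhibition above the mean over all tested compounds plus 3 SD, cut at about 4.2% in these data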;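 also: 0% = DAX1-transfected cells with DMSO and 100% = empty-vector control cells with DMSO; inhibition shows as a rise in luminescence from relieved DAX1 repression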
ssDAF-12 act: S. stercoralis DAF-12 activation, primary screen | actives 1% (n = 370,000) | AID 652126 | activation, % at 6.8 µM | HEK293 ssDAF-12/GRIP1 lit1-tk-luc reporter, luminescence; % of 3 µM dafachronic acid response;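 active = activation above the mean over all tested compounds plus 3 SD, cut at about 0.9% in these data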;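 also: 0% = DMSO-only wells and 100% = 3 µM delta7-dafachronic acid wells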
An asterisk follows results filed as active; . = not tested or not shown. Only some compounds are listed: those with a hit (about 5.7% of all), similar ones and a draw of the others.

SMILES	hcDAF-12 act	AHR act	hgDAF-12 ag	DAX1 inh-1	DAX1 inh-2	ssDAF-12 act
CC(=O)C1=NN(c2ccc(Cl)cc2)C(c2ccc3c(c2)OCO3)N(C(C)=O)N1C (configuration not stated)	0.2	6.6	0.8	0.1	0.5	-1.7
O=C(N/N=C/c1ccc(OCC(=O)N2CCCCC2)cc1)c1ccccc1O	4.6	35.8	5.7	1.2	-0.2	1.7*
CN(CCN(C)C(=O)c1[nH]cnc1C(=O)Nc1ccccc1)C(=O)c1[nH]cnc1C(=O)Nc1ccccc1	3.2	47.4*	1.1	-0.3	0.5	-0.5
O=C(COc1ccc([N+](=O)[O-])cc1Cl)N1CCc2ccccc21	4.9	14.5	8.8	4.4*	1.1	0.8
CCc1nc2c(OCc3ccc(Cl)cc3)cccn2c1N(C)C(=O)c1ccc2c(c1)OCO2	-2.5	.	-0.1	-1.3	.	-1.2
O=C(CS(=O)(=O)c1ccc(F)cc1)Nc1nccs1	-1.9	-1.9	0.1	2.1	1.1	-1.0
Cc1cc(/C=N/Nc2ccc([N+](=O)[O-])cn2)c(C)n1-c1ccc(C(=O)O)cc1	-0.4	4.9	5.3	0.2	6.6*	-1.8
Nc1nc(N)c(Br)c(Nc2ccc(Cl)c(Cl)c2)n1	1.7	.	5.6	-0.1	-2.1	-0.6
O=C(N/N=C/c1cc([N+](=O)[O-])ccc1Cl)c1cnccn1	-0.1	24.5	0.7	0.3	5.1*	-0.6
CC(C)CN1CCCC(N2CCN(c3cccc(Cl)c3)CC2)C1 (configuration not stated)	6.3*	0.6	7.7	0.1	-0.4	-0.5
CN=c1scc(-c2ccc([N+](=O)[O-])cc2)n1/N=C/c1ccco1	-1.6	-12.9	3.6	0.7	2.1	-2.0
Cc1ccc(O)c(C(=O)/C=C/c2ccc3c(c2)OCCCO3)c1	1.4	-9.9	5.7	0.3	-0.5	-1.0
CC(C)(C)c1cc(-c2ccccc2)no1	-1.5	-1.8	0.8	-0.4	0.5	-1.4
CC1(C)CC(=O)C(CSC(=O)c2ccccc2)C(=O)C1	0.7	.	-0.9	-0.6	0.2	-1.3
O=[N+]([O-])c1cc2c(c(CSc3ncccn3)c1)OCOC2	0.8	6.2	4.2	0.4	6.9*	0.8
CCN(Cc1ccccc1)c1ccc(N=Nc2nn(C)c(C)c2[N+](=O)[O-])cc1	-1.9	9.4	6.8	-0.1	-0.6	-1.5
N#CC1CCN(C(=O)c2ccc3c(Cl)c4c(nc3c2)CCCC4)CC1	-2.4	6.5	2.4	4.4*	0.8	-1.3
O=C1C(Cl)=C(N2CCN(c3ccccc3[N+](=O)[O-])CC2)C(=O)c2ccccc21	1.1	70.6*	-3.9	-1.9	1.1	-1.2
COc1cc(/C=N/NC(=O)COc2ccc(C)cc2)ccc1OC(=O)c1cccs1	0.8	13.8	4.4	0.2	-1.8	0.9*
Cc1ccc(C(=O)CNc2ccc(C)c(Cl)c2)cc1	0.1	-0.6	-0.7	0.6	0.7	-1.3
O=C(Nc1ccccc1F)NC1CC1	0.5	-3.8	0.9	0.3	2.9	-1.2
CCCCCCSc1nsc(NC(=O)CC(C)C)n1	1.9	-12.9	3.6	0.0	2.0	-0.3
[O-]/C(=C(\C(=S)Nc1cccc2ccccc12)[n+]1ccccc1)c1ccc(Cl)s1	4.8	73.3*	-3.5	-0.3	-0.5	-0.6
CC(C)(C)OC(=O)NCc1ccc(NC(=O)c2nc[nH]c2C(=O)Nc2cc(Br)ccc2F)cc1	-1.0	.	3.1	0.9	.	1.1*
CC(C)(C)N(NC(=O)Nc1ccccc1)C(=O)c1ccccc1Cl	0.0	2.2	-0.2	0.2	6.3*	-0.7
SMILES	hcDAF-12 act	AHR act	hgDAF-12 ag	DAX1 inh-1	DAX1 inh-2	ssDAF-12 act
CCc1cccc2c(=O)c(C(=O)N3CCCCCC3)c[nH]c12	-0.7	-0.4	-2.2	1.0	-0.2	-1.6
COc1ccc(-c2ccc(C(=O)NCc3ccc(N(C)C)cc3)c3occc23)c(C)c1	-0.9	.	4.8	-0.6	.	-1.5
Cc1cc(N)ncc1[N+](=O)[O-]	-0.7	.	-1.5	-0.6	4.2*	-1.0
C=CCN1C(=O)/C(=C/c2ccc(OC)cc2)S/C1=N/c1nccs1	-0.3	3.2	0.5	-0.2	0.1	-1.9
CC1CCc2sc(C(=O)NC3CCCCC3)cc2C1 (configuration not stated)	3.5	1.1	12.1*	2.2	4.0	-1.0
COc1ccc(/C=N\NC(=O)c2ccccc2Br)cc1COc1ccccc1	-2.7	6.7	0.7	-5.3	-2.1	-1.5
COc1nc(-c2ccncc2)nc2ccccc12	-1.3	75.4*	-1.4	-0.7	1.4	-1.6
Nn1cc(-c2ccccc2)nc1SCC(=O)N1CCN(S(=O)(=O)c2ccccc2)CC1	-1.3	52.1*	-2.6	0.6	-0.9	-0.8
CNc1c(C(=O)O)ccc2c1C(=O)c1ccccc1C2=O	-2.6	-0.1	-2.8	-0.2	-2.3	-0.7
O=C(Cc1ccccc1)Nc1nc(=O)c2ccccc2s1	0.2	-1.0	4.3	0.0	-0.7	-1.6
COc1cc(C(O)c2nc(-c3cccc(C#N)c3)cs2)ccc1F (configuration not stated)	0.3	.	2.6	-2.4	.	-1.2
O=c1[nH]c(/C=C/c2ccccc2F)nc2ccccc12	5.1	.	11.3*	0.1	0.2	0.2
Cc1c(N=C/C=C2\N(C)c3ccccc3C2(C)C)c(=O)n(-c2ccccc2)n1C	0.0	1.5	-0.1	0.2	-0.7	-1.6
O=C(Nc1ccccc1Oc1ccccc1)c1cccc([N+](=O)[O-])c1	-1.6	77.0*	-0.6	-0.8	2.6	-0.9
COc1ccc(C(C(=O)NCCC(C)C)N(CCN2CCOCC2)C(=O)Cn2nnc3ccccc32)c(OC)c1 (configuration not stated)	-0.2	-1.7	-2.6	-0.1	-0.5	-0.6
O=C(CSc1nc2ccccc2s1)NNC(=S)Nc1ccccc1	2.0	27.3	-1.4	-0.2	0.1	-0.5
COc1ccccc1N(C(C)=O)c1nc(C)cc(C)c1C#N	5.2	47.6*	4.0	-0.3	-0.1	0.1
O=C(Cc1ccccc1)c1nc2ccccc2s1	2.5	46.0	3.8	1.4	0.0	0.3
Cc1ccc(S(=O)(=O)NCCCNS(=O)(=O)c2ccccc2[N+](=O)[O-])cc1	-2.9	-0.3	0.4	-0.8	1.1	-0.9
O=C(NCCNc1ccc([N+](=O)[O-])cc1)c1ccco1	-1.7	-0.2	3.2	-0.8	4.5*	-0.9
CC(=O)Nc1ccc(C(=O)COC(=O)c2cccs2)c(F)c1	2.1	-0.2	10.7*	3.3	1.1	-0.4
O=C(CN1CCCc2ccccc21)N/N=C/c1ccc(O)cc1O	2.0	53.5*	-4.9	-1.4	-0.5	-1.4
COc1ccccc1OCCSc1nc(N)cc(N)n1	0.1	10.3	3.2	1.3	0.1	-0.9
CCOc1cc(/C=N\NC(=O)CN2CCOCC2)ccc1OCc1ccc(F)cc1	3.4	4.6	-1.7	-0.5	-0.8	-1.4
c1coc(CSc2ncnc3c2oc2ccccc23)c1	2.7	8.7	5.0	0.3	5.7*	0.2
Cc1cc(C)c(C)c(S(=O)(=O)N2CCN(C)CC2)c1C	-1.5	1.6	2.8	-0.3	8.9*	-0.2
